# How the values were obtained:
# Test in all cases: DAPPL (digital affinity profiling via proximity ligation, sequencing); 10 mM Tris-HCl pH 7.5, 50 mM NaCl, 1 mM DTT, 4% glycerol, room temperature, 30 min; GST-TFs on glutathione beads, 16-mer random dsDNA library, 0.1% formaldehyde crosslink after washing; high values mean tight binding
# Details in all cases: protein: recombinant; tags: N-terminal GST; dsDNA, one strand shown
# [1] = target: T1, ERF (Homo sapiens, UniProt P50548 1-548)
# T1 sequence: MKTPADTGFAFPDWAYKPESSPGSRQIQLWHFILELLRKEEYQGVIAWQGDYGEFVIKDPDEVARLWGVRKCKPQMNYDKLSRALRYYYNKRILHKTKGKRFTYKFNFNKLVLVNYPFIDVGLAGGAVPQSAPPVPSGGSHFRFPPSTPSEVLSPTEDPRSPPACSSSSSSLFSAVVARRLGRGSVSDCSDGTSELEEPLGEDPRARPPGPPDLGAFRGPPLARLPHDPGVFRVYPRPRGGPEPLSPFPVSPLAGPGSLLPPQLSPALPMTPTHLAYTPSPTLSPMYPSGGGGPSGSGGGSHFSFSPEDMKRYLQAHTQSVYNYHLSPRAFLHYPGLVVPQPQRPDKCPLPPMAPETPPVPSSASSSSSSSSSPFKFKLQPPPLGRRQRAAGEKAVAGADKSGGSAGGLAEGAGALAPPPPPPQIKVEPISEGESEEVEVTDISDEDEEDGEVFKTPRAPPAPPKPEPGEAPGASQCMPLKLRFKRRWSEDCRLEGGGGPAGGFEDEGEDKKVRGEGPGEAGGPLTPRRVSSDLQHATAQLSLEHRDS
# Outline: (§1)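 Sequencing on an Illumina NextSeq500 followed washing, crosslinking with 0.1% formaldehyde, proximity ligation (BsaI/T4 ligase, 1 h, 37 °C) and PCR amplification of pools that had been incubated for 30 min at room temperature with 200 nmole of a random double-stranded 16-mer DNA library in Tris/NaCl/DTT/glycerol buffer. Each pool held DNA-barcoded human transcription factors, expressed in yeast as GST fusions and captured on glutathione beads, plus a tag-only sample. Binding signal is a hexamer's read frequency for a factor divided by its frequency in the tag-only sample.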
# [2] = target: T2, ETV3L (Homo sapiens, UniProt Q6ZN32 1-361)
# T2 sequence: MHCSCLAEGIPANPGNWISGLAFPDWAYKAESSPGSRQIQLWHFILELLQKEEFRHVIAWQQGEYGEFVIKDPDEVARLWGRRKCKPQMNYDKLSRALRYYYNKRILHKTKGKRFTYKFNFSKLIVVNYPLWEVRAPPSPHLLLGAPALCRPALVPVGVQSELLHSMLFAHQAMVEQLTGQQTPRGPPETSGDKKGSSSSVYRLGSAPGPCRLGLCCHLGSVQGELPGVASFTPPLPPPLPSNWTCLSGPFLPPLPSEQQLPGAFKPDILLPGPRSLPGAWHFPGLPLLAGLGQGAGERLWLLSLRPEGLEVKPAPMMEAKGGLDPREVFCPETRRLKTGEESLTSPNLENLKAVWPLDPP
# Outline: as §1
# [3] = target: T3, ETS2 (Homo sapiens, UniProt P15036 1-469)
# T3 sequence: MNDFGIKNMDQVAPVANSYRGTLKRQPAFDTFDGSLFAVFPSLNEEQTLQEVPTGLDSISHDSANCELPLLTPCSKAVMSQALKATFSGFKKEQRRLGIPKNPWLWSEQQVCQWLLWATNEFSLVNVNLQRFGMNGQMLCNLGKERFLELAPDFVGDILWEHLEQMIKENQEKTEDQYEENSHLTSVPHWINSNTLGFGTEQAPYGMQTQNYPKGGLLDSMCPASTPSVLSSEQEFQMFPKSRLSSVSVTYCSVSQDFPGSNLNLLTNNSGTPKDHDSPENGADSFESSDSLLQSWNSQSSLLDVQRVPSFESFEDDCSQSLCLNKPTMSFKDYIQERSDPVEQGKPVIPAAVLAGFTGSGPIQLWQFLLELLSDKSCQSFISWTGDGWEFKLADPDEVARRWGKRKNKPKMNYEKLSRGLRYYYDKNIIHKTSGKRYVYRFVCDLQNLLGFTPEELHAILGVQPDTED
# Outline: as §1
# [4] = target: T4, SPDEF (Homo sapiens, UniProt O95238 1-335)
# T4 sequence: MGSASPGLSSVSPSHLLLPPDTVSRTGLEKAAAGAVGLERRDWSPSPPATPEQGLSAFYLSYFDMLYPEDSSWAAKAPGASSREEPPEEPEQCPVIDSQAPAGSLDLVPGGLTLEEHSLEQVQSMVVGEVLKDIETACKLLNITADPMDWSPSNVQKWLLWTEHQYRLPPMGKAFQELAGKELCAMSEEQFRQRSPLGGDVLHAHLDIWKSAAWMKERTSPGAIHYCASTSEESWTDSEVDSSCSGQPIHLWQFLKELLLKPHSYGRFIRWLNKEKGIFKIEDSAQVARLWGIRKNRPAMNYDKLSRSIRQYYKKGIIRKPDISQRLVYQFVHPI
# Outline: as §1
# [5] = target: T5, ETV7 (Homo sapiens, UniProt Q9Y603 1-341)
# T5 sequence: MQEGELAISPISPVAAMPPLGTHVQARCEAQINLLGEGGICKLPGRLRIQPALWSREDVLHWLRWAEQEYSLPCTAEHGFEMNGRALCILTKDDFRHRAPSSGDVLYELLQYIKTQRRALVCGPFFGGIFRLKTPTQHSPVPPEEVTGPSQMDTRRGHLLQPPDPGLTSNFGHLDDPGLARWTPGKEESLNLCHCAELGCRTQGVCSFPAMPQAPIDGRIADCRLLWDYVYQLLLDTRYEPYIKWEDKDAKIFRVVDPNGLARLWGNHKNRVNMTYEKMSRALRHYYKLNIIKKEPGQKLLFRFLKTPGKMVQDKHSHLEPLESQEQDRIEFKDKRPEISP
# Outline: as §1
# [6] = target: T6, ELF5 (Homo sapiens, UniProt Q9UKW6-2 1-255)
# T6 sequence: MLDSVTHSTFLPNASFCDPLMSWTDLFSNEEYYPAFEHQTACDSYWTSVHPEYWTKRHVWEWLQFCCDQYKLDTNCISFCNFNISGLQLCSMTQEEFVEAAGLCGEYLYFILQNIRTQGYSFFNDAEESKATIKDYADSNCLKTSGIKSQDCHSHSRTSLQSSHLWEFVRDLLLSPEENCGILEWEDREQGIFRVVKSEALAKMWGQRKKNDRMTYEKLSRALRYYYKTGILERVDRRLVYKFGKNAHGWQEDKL
# Outline: as §1
# [7] = target: T7, ETV3 (Homo sapiens, UniProt P41162-2 1-143)
# T7 sequence: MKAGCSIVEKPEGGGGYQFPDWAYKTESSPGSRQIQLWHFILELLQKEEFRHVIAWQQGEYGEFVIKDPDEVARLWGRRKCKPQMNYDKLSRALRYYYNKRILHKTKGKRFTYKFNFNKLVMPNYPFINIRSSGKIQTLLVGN
# Outline: as §1
# [8] = target: ETV6 (Homo sapiens, UniProt P41212 1-452)
# ETV6, sequence (P41212 whole entry): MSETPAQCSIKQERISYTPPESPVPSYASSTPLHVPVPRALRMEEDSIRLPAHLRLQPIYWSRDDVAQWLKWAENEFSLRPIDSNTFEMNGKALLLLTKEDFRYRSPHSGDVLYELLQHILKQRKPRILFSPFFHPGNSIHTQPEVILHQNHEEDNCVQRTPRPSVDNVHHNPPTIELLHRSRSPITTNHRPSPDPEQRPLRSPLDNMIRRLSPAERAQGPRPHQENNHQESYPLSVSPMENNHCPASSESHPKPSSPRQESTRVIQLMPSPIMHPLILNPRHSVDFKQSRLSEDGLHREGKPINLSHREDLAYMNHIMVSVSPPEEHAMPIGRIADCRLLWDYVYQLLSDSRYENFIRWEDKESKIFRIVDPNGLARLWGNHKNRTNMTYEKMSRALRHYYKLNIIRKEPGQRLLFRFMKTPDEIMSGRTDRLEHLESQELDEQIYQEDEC
# Outline: as §1
Sequence,binding signal [1],binding signal [2],binding signal [3],binding signal [4],binding signal [5],binding signal [6],binding signal [7],binding signal [8]
TTAAGC,"1.21 fold enrichment (6-mer frequency, TF over GST control)","1.22 fold enrichment (6-mer frequency, TF over GST control)","1.13 fold enrichment (6-mer frequency, TF over GST control)","1.04 fold enrichment (6-mer frequency, TF over GST control)","1.13 fold enrichment (6-mer frequency, TF over GST control)","1.14 fold enrichment (6-mer frequency, TF over GST control)","1.22 fold enrichment (6-mer frequency, TF over GST control)","1.06 fold enrichment (6-mer frequency, TF over GST control)"
AATAGT,"1.21 fold enrichment (6-mer frequency, TF over GST control)","1.25 fold enrichment (6-mer frequency, TF over GST control)","1.13 fold enrichment (6-mer frequency, TF over GST control)","1.06 fold enrichment (6-mer frequency, TF over GST control)","1.18 fold enrichment (6-mer frequency, TF over GST control)","1.18 fold enrichment (6-mer frequency, TF over GST control)","1.3 fold enrichment (6-mer frequency, TF over GST control)","1.34 fold enrichment (6-mer frequency, TF over GST control)"
ATTCGT,"1.22 fold enrichment (6-mer frequency, TF over GST control)","1.16 fold enrichment (6-mer frequency, TF over GST control)","1.26 fold enrichment (6-mer frequency, TF over GST control)","1.18 fold enrichment (6-mer frequency, TF over GST control)","1.34 fold enrichment (6-mer frequency, TF over GST control)","1.11 fold enrichment (6-mer frequency, TF over GST control)","1.28 fold enrichment (6-mer frequency, TF over GST control)","1.11 fold enrichment (6-mer frequency, TF over GST control)"
AATAAG,"1.32 fold enrichment (6-mer frequency, TF over GST control)","1.18 fold enrichment (6-mer frequency, TF over GST control)","1.24 fold enrichment (6-mer frequency, TF over GST control)","1.26 fold enrichment (6-mer frequency, TF over GST control)","1.19 fold enrichment (6-mer frequency, TF over GST control)","1.27 fold enrichment (6-mer frequency, TF over GST control)","1.29 fold enrichment (6-mer frequency, TF over GST control)","1.33 fold enrichment (6-mer frequency, TF over GST control)"
GATTCA,"1.06 fold enrichment (6-mer frequency, TF over GST control)","1.19 fold enrichment (6-mer frequency, TF over GST control)","1.18 fold enrichment (6-mer frequency, TF over GST control)","1.12 fold enrichment (6-mer frequency, TF over GST control)","1.09 fold enrichment (6-mer frequency, TF over GST control)","1.05 fold enrichment (6-mer frequency, TF over GST control)","1.2 fold enrichment (6-mer frequency, TF over GST control)","1.13 fold enrichment (6-mer frequency, TF over GST control)"
CCTTAG,"1.22 fold enrichment (6-mer frequency, TF over GST control)","1.26 fold enrichment (6-mer frequency, TF over GST control)","1.27 fold enrichment (6-mer frequency, TF over GST control)","1.24 fold enrichment (6-mer frequency, TF over GST control)","1.21 fold enrichment (6-mer frequency, TF over GST control)","1.29 fold enrichment (6-mer frequency, TF over GST control)","1.27 fold enrichment (6-mer frequency, TF over GST control)","1.23 fold enrichment (6-mer frequency, TF over GST control)"
GTAAAT,"1.18 fold enrichment (6-mer frequency, TF over GST control)","1.23 fold enrichment (6-mer frequency, TF over GST control)","1.18 fold enrichment (6-mer frequency, TF over GST control)","1.13 fold enrichment (6-mer frequency, TF over GST control)","1.2 fold enrichment (6-mer frequency, TF over GST control)","1.12 fold enrichment (6-mer frequency, TF over GST control)","1.13 fold enrichment (6-mer frequency, TF over GST control)","1.18 fold enrichment (6-mer frequency, TF over GST control)"
ATTGAC,"1.24 fold enrichment (6-mer frequency, TF over GST control)","1.26 fold enrichment (6-mer frequency, TF over GST control)","1.36 fold enrichment (6-mer frequency, TF over GST control)","1.12 fold enrichment (6-mer frequency, TF over GST control)","1.25 fold enrichment (6-mer frequency, TF over GST control)","1.19 fold enrichment (6-mer frequency, TF over GST control)","1.21 fold enrichment (6-mer frequency, TF over GST control)","1.23 fold enrichment (6-mer frequency, TF over GST control)"
CCCTTC,"1.25 fold enrichment (6-mer frequency, TF over GST control)","1.44 fold enrichment (6-mer frequency, TF over GST control)","1.37 fold enrichment (6-mer frequency, TF over GST control)","1.38 fold enrichment (6-mer frequency, TF over GST control)","1.43 fold enrichment (6-mer frequency, TF over GST control)","1.62 fold enrichment (6-mer frequency, TF over GST control)","1.34 fold enrichment (6-mer frequency, TF over GST control)","1.5 fold enrichment (6-mer frequency, TF over GST control)"
TGCTTC,"1.81 fold enrichment (6-mer frequency, TF over GST control)","2.16 fold enrichment (6-mer frequency, TF over GST control)","2.06 fold enrichment (6-mer frequency, TF over GST control)","2.39 fold enrichment (6-mer frequency, TF over GST control)","2.13 fold enrichment (6-mer frequency, TF over GST control)","2.66 fold enrichment (6-mer frequency, TF over GST control)","2.21 fold enrichment (6-mer frequency, TF over GST control)","2.45 fold enrichment (6-mer frequency, TF over GST control)"
CTTGCT,"1.36 fold enrichment (6-mer frequency, TF over GST control)","1.37 fold enrichment (6-mer frequency, TF over GST control)","1.21 fold enrichment (6-mer frequency, TF over GST control)","1.23 fold enrichment (6-mer frequency, TF over GST control)","1.52 fold enrichment (6-mer frequency, TF over GST control)","1.27 fold enrichment (6-mer frequency, TF over GST control)","1.33 fold enrichment (6-mer frequency, TF over GST control)","1.36 fold enrichment (6-mer frequency, TF over GST control)"
ATGTTA,"1.21 fold enrichment (6-mer frequency, TF over GST control)","1.2 fold enrichment (6-mer frequency, TF over GST control)","1.24 fold enrichment (6-mer frequency, TF over GST control)","1.26 fold enrichment (6-mer frequency, TF over GST control)","1.23 fold enrichment (6-mer frequency, TF over GST control)","1.21 fold enrichment (6-mer frequency, TF over GST control)","1.23 fold enrichment (6-mer frequency, TF over GST control)","1.28 fold enrichment (6-mer frequency, TF over GST control)"
CTATCT,"1.42 fold enrichment (6-mer frequency, TF over GST control)","1.39 fold enrichment (6-mer frequency, TF over GST control)","1.39 fold enrichment (6-mer frequency, TF over GST control)","1.3 fold enrichment (6-mer frequency, TF over GST control)","1.4 fold enrichment (6-mer frequency, TF over GST control)","1.3 fold enrichment (6-mer frequency, TF over GST control)","1.28 fold enrichment (6-mer frequency, TF over GST control)","1.32 fold enrichment (6-mer frequency, TF over GST control)"
AGCTTA,"1.2 fold enrichment (6-mer frequency, TF over GST control)","1.08 fold enrichment (6-mer frequency, TF over GST control)","1.15 fold enrichment (6-mer frequency, TF over GST control)","1.17 fold enrichment (6-mer frequency, TF over GST control)","1.15 fold enrichment (6-mer frequency, TF over GST control)","1.08 fold enrichment (6-mer frequency, TF over GST control)","1.17 fold enrichment (6-mer frequency, TF over GST control)","1.05 fold enrichment (6-mer frequency, TF over GST control)"
TTGTTT,"1.45 fold enrichment (6-mer frequency, TF over GST control)","1.46 fold enrichment (6-mer frequency, TF over GST control)","1.39 fold enrichment (6-mer frequency, TF over GST control)","1.32 fold enrichment (6-mer frequency, TF over GST control)","1.6 fold enrichment (6-mer frequency, TF over GST control)","1.37 fold enrichment (6-mer frequency, TF over GST control)","1.5 fold enrichment (6-mer frequency, TF over GST control)","1.53 fold enrichment (6-mer frequency, TF over GST control)"

# From article PMC7862700, “An all-to-all approach to the identification of sequence-specific readers for epigenetic DNA modifications on cytosine”
